# Data as given in article PMC7862700, “An all-to-all approach to the identification of sequence-specific readers for epigenetic DNA modifications on cytosine”.
# How the values were obtained:
# Experiment in all cases: DAPPL (digital affinity profiling via proximity ligation, sequencing); 10 mM Tris-HCl pH 7.5, 50 mM NaCl, 1 mM DTT, 4% glycerol, room temperature, 30 min; GST-TFs on glutathione beads, 16-mer random dsDNA library, 0.1% formaldehyde crosslink after washing; high values mean tight binding
# Settings in all cases: protein: recombinant; tags: N-terminal GST; dsDNA, one strand shown
# [1] = target: T1, FLI1 (Homo sapiens, UniProt Q01543 1-452)
# T1 sequence: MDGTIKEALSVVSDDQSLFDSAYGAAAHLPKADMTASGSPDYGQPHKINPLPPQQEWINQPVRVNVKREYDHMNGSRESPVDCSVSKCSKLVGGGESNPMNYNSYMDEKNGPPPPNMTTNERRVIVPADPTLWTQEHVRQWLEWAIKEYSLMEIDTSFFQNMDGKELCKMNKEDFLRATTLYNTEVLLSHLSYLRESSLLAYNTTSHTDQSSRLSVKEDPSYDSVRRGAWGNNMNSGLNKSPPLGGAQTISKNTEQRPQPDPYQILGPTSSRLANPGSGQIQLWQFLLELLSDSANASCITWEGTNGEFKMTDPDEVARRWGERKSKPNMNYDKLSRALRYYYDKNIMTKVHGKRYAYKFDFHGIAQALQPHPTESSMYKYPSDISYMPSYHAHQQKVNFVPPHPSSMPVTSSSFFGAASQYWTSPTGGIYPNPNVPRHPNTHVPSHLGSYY
# In short: (§1)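 Each value of binding signal is a hexamer's read frequency for a factor divided by the same hexamer's frequency in the tag-only sample. Barcoded, bead-captured GST fusions of human transcription factors made in yeast were pooled with that sample and incubated with 200 nmole of a random double-stranded 16-mer DNA library in Tris/NaCl/DTT/glycerol buffer at room temperature for 30 min. Washing, 0.1% formaldehyde crosslinking, proximity ligation, PCR and Illumina NextSeq500 sequencing followed.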
# [2] = target: T2, ELK1 (Homo sapiens, UniProt P19419 1-428)
# T2 sequence: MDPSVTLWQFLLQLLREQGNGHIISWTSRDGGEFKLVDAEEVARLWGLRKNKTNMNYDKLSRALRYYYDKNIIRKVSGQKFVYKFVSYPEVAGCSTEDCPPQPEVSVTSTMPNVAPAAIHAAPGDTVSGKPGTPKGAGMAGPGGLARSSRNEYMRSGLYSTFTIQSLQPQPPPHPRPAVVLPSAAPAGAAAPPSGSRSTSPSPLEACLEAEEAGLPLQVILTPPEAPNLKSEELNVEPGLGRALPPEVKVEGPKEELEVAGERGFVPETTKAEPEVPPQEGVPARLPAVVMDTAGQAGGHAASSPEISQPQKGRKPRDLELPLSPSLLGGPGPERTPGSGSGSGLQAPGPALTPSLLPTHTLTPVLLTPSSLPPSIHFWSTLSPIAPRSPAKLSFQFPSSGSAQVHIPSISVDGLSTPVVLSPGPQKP
# In short: as §1
# [3] = target: T3, GABPA (Homo sapiens, UniProt Q06546 1-454)
# T3 sequence: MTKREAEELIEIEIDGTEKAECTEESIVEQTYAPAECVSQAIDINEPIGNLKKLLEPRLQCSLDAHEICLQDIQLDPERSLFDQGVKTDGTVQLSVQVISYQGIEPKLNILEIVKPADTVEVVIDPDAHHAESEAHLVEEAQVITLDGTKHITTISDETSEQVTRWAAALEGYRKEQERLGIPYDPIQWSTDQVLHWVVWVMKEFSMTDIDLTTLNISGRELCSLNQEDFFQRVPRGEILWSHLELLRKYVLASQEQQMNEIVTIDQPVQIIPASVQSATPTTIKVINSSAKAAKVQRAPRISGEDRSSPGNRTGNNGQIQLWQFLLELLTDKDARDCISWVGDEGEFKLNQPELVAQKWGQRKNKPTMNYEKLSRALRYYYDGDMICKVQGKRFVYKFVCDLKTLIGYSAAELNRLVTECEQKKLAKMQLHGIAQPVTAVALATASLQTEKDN
# In short: as §1
# [4] = target: T4, ERG (Homo sapiens, UniProt P11308 1-479)
# T4 sequence: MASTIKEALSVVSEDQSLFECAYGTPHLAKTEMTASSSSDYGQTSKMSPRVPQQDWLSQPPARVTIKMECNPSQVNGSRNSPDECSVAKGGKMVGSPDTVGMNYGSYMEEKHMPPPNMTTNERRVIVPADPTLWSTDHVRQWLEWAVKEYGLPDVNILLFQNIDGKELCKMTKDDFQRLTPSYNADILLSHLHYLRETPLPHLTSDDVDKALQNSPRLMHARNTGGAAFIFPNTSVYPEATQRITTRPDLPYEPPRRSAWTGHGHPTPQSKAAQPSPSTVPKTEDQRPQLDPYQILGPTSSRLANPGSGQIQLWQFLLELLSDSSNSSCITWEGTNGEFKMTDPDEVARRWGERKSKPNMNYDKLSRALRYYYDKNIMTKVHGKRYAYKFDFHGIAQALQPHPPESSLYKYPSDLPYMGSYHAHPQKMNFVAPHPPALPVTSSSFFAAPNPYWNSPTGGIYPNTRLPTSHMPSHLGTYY
# In short: as §1
# [5] = target: ELF1 (Homo sapiens, UniProt P32519 1-619)
# ELF1, sequence (P32519 whole entry): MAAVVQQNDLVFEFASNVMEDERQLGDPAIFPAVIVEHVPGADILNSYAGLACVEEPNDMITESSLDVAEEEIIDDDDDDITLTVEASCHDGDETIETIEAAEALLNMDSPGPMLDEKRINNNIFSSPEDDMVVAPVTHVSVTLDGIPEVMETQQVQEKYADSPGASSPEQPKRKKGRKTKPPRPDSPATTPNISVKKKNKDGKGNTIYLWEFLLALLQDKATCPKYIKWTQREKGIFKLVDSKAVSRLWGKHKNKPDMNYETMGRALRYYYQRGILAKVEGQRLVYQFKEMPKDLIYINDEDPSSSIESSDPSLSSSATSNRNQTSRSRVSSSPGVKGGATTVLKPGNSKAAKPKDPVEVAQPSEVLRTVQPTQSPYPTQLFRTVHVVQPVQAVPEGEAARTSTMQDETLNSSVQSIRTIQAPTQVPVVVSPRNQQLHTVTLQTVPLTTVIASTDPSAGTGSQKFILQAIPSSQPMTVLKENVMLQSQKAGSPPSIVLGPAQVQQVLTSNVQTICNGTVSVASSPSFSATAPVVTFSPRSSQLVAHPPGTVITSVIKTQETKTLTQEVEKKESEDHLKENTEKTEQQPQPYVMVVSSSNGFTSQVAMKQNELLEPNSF
# In short: as §1
# [6] = target: T5, EHF (Homo sapiens, UniProt Q9NZC4 1-300)
# T5 sequence: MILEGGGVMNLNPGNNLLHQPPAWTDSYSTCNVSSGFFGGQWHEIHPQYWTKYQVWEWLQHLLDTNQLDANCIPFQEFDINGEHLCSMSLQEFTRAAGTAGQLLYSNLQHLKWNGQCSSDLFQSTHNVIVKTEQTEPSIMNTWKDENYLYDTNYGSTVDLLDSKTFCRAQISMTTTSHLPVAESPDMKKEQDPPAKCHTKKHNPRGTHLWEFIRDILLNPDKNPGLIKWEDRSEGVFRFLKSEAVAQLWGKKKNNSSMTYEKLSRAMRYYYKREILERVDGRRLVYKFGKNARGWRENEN
# In short: as §1
# [7] = target: SPI1 (Homo sapiens, UniProt P17947 1-270)
# In short: as §1
# [8] = target: SPIB (Homo sapiens, UniProt Q01892 1-262)
# SPIB, sequence (Q01892 whole entry): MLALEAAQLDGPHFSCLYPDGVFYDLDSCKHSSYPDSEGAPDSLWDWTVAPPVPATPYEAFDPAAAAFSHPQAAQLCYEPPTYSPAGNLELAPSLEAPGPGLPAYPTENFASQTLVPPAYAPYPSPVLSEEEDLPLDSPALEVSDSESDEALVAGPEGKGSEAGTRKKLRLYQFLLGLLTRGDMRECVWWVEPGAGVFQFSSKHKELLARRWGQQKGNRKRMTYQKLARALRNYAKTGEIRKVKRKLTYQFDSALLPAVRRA
# In short: as §1
# [9] = target: T6, ELK3 (Homo sapiens, UniProt P41970 1-407)
# T6 sequence: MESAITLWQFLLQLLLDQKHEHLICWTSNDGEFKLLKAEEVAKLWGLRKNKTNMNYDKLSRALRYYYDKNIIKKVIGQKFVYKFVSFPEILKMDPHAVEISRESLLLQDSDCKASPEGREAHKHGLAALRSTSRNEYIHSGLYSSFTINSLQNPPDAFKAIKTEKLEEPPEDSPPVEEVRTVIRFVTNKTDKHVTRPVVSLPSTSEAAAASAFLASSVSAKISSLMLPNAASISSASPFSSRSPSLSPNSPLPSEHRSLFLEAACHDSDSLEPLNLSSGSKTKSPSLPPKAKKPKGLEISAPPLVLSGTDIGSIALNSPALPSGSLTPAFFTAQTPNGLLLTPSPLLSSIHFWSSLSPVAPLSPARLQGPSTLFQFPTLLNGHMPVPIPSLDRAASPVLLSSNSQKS
# In short: as §1
# [10] = target: T7, FEV (Homo sapiens, UniProt Q99581 1-238)
# T7 sequence: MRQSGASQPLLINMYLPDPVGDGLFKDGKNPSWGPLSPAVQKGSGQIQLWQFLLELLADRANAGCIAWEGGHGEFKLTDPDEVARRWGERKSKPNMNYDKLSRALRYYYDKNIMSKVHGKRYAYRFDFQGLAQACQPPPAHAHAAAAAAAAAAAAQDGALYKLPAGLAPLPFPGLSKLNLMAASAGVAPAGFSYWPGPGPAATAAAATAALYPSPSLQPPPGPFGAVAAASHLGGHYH
# In short: as §1
# [11] = target: ETV5 (Homo sapiens, UniProt P41161 1-510)
# ETV5, sequence (P41161 whole entry): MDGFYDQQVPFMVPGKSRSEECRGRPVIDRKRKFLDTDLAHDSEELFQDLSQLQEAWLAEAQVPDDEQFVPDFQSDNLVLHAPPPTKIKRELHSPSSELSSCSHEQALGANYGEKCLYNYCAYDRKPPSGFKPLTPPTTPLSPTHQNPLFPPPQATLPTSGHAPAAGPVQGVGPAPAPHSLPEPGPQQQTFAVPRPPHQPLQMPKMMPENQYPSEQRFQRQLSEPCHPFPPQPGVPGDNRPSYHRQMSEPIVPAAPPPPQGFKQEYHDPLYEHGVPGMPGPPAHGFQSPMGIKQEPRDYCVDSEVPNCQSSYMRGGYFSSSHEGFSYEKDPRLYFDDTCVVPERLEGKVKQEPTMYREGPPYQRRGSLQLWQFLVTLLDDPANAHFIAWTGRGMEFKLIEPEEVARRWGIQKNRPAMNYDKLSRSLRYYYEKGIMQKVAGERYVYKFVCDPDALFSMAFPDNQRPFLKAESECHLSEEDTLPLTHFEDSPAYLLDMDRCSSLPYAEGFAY
# In short: as §1
# [12] = target: T8, SPIC (Homo sapiens, UniProt Q8N5J4 1-248)
# T8 sequence: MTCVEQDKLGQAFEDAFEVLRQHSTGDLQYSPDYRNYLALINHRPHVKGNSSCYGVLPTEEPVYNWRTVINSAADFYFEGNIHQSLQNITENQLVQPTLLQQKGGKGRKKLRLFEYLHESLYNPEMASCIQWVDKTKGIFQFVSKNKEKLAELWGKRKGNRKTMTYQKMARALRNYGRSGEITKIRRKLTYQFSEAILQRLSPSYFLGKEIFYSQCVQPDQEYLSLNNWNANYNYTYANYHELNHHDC
# In short: as §1
# [13] = target: ELF4 (Homo sapiens, UniProt Q99607 1-663)
# ELF4, sequence (Q99607 whole entry): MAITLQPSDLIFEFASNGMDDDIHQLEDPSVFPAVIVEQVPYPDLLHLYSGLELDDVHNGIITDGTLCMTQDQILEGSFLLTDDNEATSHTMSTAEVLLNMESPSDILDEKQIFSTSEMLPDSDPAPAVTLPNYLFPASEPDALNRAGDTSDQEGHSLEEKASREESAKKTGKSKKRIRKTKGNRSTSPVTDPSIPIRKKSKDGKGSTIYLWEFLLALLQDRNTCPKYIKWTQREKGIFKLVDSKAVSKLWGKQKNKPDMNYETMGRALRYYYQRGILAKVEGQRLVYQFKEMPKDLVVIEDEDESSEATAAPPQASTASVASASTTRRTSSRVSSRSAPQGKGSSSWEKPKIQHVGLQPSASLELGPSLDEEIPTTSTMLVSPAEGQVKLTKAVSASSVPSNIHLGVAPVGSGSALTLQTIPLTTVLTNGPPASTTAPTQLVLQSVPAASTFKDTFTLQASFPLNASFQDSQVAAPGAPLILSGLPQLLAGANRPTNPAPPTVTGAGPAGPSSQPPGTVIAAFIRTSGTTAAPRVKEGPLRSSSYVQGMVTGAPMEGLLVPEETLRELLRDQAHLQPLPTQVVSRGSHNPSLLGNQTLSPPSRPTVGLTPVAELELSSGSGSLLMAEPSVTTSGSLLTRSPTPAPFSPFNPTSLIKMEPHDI
# In short: as §1
# [14] = target: T9, ELK4 (Homo sapiens, UniProt P28324-2 1-405)
# T9 sequence: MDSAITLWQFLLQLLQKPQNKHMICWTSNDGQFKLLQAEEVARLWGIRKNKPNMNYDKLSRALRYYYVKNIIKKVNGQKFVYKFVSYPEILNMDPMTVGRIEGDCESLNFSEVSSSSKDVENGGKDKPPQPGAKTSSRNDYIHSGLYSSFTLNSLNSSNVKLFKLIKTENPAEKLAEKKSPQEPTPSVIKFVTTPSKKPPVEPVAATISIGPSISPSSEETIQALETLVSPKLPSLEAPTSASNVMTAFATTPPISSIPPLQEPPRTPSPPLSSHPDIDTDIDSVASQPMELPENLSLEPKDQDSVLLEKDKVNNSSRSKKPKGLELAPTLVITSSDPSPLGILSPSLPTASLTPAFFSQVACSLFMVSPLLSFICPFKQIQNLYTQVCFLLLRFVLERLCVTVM
# In short: as §1
# [15] = target: T10, ETV2 (Homo sapiens, UniProt O00321 1-342)
# T10 sequence: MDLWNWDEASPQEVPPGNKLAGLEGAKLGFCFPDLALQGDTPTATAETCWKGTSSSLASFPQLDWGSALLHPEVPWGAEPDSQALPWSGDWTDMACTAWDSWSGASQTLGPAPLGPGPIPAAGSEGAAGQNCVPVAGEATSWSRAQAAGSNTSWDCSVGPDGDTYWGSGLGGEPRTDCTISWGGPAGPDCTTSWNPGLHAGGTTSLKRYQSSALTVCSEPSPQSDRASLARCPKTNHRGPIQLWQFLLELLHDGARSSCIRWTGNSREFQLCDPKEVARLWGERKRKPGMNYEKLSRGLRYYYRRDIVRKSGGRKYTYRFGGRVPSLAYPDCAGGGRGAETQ
# In short: as §1
# [16] = target: T11, ELF3 (Homo sapiens, UniProt P78545 1-371)
# T11 sequence: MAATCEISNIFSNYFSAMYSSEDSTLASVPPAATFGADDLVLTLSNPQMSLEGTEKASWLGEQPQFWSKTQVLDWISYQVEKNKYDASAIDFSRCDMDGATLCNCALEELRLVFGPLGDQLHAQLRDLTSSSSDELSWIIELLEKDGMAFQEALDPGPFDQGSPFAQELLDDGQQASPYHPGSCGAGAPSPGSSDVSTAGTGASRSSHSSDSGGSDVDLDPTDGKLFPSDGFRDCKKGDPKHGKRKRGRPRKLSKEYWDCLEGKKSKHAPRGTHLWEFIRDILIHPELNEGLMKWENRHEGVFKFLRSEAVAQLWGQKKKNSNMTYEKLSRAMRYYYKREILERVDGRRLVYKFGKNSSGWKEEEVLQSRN
# In short: as §1
# [17] = target: ETV1 (Homo sapiens, UniProt P50549 1-477)
# ETV1, sequence (P50549 whole entry): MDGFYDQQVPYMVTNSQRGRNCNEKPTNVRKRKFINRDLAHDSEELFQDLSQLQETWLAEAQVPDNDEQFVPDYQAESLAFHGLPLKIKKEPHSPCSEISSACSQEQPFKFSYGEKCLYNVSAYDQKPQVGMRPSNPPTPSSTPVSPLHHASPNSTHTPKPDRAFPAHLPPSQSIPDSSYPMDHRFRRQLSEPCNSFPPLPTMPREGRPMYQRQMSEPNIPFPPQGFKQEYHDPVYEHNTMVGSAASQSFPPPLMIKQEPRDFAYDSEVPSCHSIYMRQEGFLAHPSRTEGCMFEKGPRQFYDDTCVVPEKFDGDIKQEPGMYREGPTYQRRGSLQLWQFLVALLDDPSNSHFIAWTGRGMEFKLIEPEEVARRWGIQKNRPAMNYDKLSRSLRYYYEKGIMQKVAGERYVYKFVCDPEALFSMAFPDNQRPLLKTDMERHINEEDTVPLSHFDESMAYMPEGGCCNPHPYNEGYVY
# In short: as §1
sequence,measurement,setting,value
CGGAAG,binding signal,[1],"2.85 fold enrichment (6-mer frequency, TF over GST control)"
same,binding signal,[2],"3.3 fold enrichment (6-mer frequency, TF over GST control)"
same,binding signal,[3],"2.61 fold enrichment (6-mer frequency, TF over GST control)"
same,binding signal,[4],"3.44 fold enrichment (6-mer frequency, TF over GST control)"
same,binding signal,[5],"2.8 fold enrichment (6-mer frequency, TF over GST control)"
same,binding signal,[6],"3.07 fold enrichment (6-mer frequency, TF over GST control)"
same,binding signal,[7],"3.49 fold enrichment (6-mer frequency, TF over GST control)"
same,binding signal,[8],"3.01 fold enrichment (6-mer frequency, TF over GST control)"
same,binding signal,[9],"3.41 fold enrichment (6-mer frequency, TF over GST control)"
same,binding signal,[10],"3.68 fold enrichment (6-mer frequency, TF over GST control)"
same,binding signal,[11],"3.27 fold enrichment (6-mer frequency, TF over GST control)"
same,binding signal,[12],"2.79 fold enrichment (6-mer frequency, TF over GST control)"
same,binding signal,[13],"2.61 fold enrichment (6-mer frequency, TF over GST control)"
same,binding signal,[14],"2.16 fold enrichment (6-mer frequency, TF over GST control)"
same,binding signal,[15],"2.63 fold enrichment (6-mer frequency, TF over GST control)"
same,binding signal,[16],"3.01 fold enrichment (6-mer frequency, TF over GST control)"
same,binding signal,[17],"3.2 fold enrichment (6-mer frequency, TF over GST control)"
